Measurements published in PubChem BioAssay AID2289 (National Center for Advancing Translational Sciences (NCATS), 2010).
Values joined by “and” are separate entries in the source; they are usually repeats but may differ in a detail not shown here. Equal values may be shown once. The whole screen tested about 340,000 compounds, of which about 3,300 (0.97%) were called active. Not shown: some 9% with an inconclusive outcome. Calls follow the shape of the dose curve; as a rule, active = well fitted inhibition curve with a large enough effect; inconclusive = small, poorly fitted or top-dose-only effect, or effect the other way; inactive = flat fitted curve, though single readings scatter. The list shows a part of the results.

experiment: qHTS Assay for Modulators of miRNAs and/or Inhibitors of miR-21; conditions: HeLa miR-21-FLuc reporter, luciferase luminescence, 48 h; actives lower the signal; also: nearly all actives have a fitted effect of over 55% in size
Method in brief: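 Luminescence from a firefly luciferase reporter carrying a miR-21 binding site downstream, stably expressed under a CMV promoter in HeLa cells that make miR-21 endogenously, reports miRNA modulation after 48 h compound exposure up to approximately 40uM final.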
Potency is read from the fitted curve at half-maximal effect.

Potency, active:
COc1ccc(-c2cc(C(=O)NC3CCCC3)no2)cc1 1.17 µM
CCCCn1cnc2sc(-c3ccccc3)cc2c1=O 1.31 µM
N#Cc1c(N2CCOCC2)nsc1-c1ccccc1 13.1 µM
COc1cccc(-n2cnc3sc(C)c(C)c3c2=O)c1 11.7 µM
O=c1[nH]c(COc2ccc(Cl)cc2Br)nc2ccccc12 3.29 µM
Cc1occc1C(=O)NN=C1C2CC3CC(C2)CC1C3 1.31 µM
Cc1ccc2nc(Cl)c(/C=C/C(=O)c3ccco3)cc2c1 14.7 µM
O=C(OCCOc1ccccc1)c1n[nH]c2ccccc12 1.47 µM
O=C(c1ccc(-c2ccc(Cl)cc2Cl)o1)N1CCOCC1 7.36 µM
O=C(Nc1ncccc1Cl)C1COc2ccccc2O1 (centres undefined) 4.65 µM
CCCOC(=O)c1c(N)sc(C(=O)OCC)c1C 14.7 µM
Cc1cccc(C(=O)Nc2ccc3c(c2)ncn3C)c1 1.47 µM
N/C(=N\OC(=O)Cc1cccs1)c1ccc(Br)cc1 16.5 µM
O=[N+]([O-])c1ccccc1COc1ccc(Cl)c2cccnc12 0.293 µM
COc1ccc(OC)c(N/C(C)=C/C(=O)c2ccccc2)c1 7.36 µM
CC(C)(C)CC(=O)Nc1nnc(-c2cccs2)s1 1.31 µM
O=C(Nc1ccc2c(c1)CCC2)C1COc2ccccc2O1 (centres undefined) 1.47 µM
O=[N+]([O-])c1ccccc1/C=N/OCc1ccccc1 14.7 µM
O=C(OCc1ccccc1F)c1ccc2c(c1)OCCO2 18.5 µM
CC(C)c1ccc(/C=C/C(=O)N2CCOCC2)cc1 2.93 µM
CCN(Cc1ccccc1)c1ccc(N=Nc2nn(C)c(C)c2[N+](=O)[O-])cc1 18.5 µM
O=c1[nH]cnc2scc(-c3ccc(-c4ccccc4)cc3)c12 0.521 µM
Cc1cc(C)n2ncc(/C(N)=N/OC(=O)c3ccccc3F)c2n1 1.85 µM
Fc1cccc(/C=N/NC(=S)Nc2ccccc2Cl)c1 4.65 µM
CN1CCN(C(=O)c2cccc(COc3cc(Cl)ccc3Cl)c2)CC1 16.5 µM
CCn1c(COc2ccccc2C)nc2ccccc21 9.27 µM
CCn1c(C)cc(/C=C2/SC(=O)N(C(C)C(=O)OC)C2=O)c1C (centres undefined) 2.07 µM
COc1ccc(-c2coc3cc(O)cc(O)c3c2=O)cc1OC 13.1 µM
CNC(=O)c1c(NC(=O)c2nc3ccccc3s2)sc2c1CCC2 1.31 µM
Cc1ccc(-c2cc3nc(C)cc(C)n3n2)cc1 3.69 µM
COc1ccc(/C=N/Nc2ccc(C(=O)O)cc2)cc1Br 0.104 µM
Cc1nn(-c2ccc(F)cc2)c(Cl)c1/C=N/NC(=O)c1cccs1 2.93 µM
CC1CCN(c2nc3ccc(C(=O)NCCCN4CCCCC4C)cc3s2)CC1 (centres undefined) 0.0656 µM
CC1CCc2c(C(=O)NCc3ccccn3)csc2C1 (centres undefined) 11.7 µM
Cc1ccc(OCC(=O)Nc2ccccc2[N+](=O)[O-])c(Br)c1 1.31 µM
CCc1ccc(C(=O)Nc2ccc3nc(C)ccc3c2)cc1 3.29 µM
CCOc1ccc2cc(C#N)c(SCC(=O)N3CCOCC3)nc2c1 1.17 µM
Oc1ccc(NC(=S)N=Nc2c(O)[nH]c3ccccc23)cc1 11.7 µM
CCCc1ccc(-c2cc(NC(=O)CSc3n[nH]c(N)n3)n(-c3ccccc3)n2)cc1 18.5 µM
CC(C)c1ccc(/C=N/Nc2ccc(C(=O)O)cc2)cc1 0.0465 µM
Cc1noc(NS(=O)(=O)c2ccc(N/C=C/C(=O)c3ccc4c(c3)OCO4)cc2)c1C 9.27 µM
Cc1ccc2nc(-c3ccc(Cl)c(NC(=O)c4ccc5c(c4)OCCO5)c3)oc2c1 7.36 µM
Cc1cc(NC(=O)CCC2CCCCC2)no1 16.5 µM
Cc1nn(-c2ccccc2)c(Cl)c1/C=N/NC(=O)c1ccco1 3.29 µM
O=C(COc1ccccc1Cl)N1CCc2ccccc21 2.07 µM
O=C(Nc1ccc2c(c1)OCO2)c1n[nH]c(=O)c2ccccc12 5.85 µM
COc1ccccc1NC(=O)C/C(C)=N/NC(=O)c1ccccn1 1.85 µM
FC(F)(F)c1cccc(N/N=C/c2ccccc2)c1 6.56 µM
Cc1ccc(NC(=S)NNC(=O)c2nn(C)c(C)c2Cl)cc1 5.85 µM
Cc1ccc(Nc2nc(N)nc(CSc3nnc(C)s3)n2)cc1 7.36 µM
Clc1ccc(SCc2cn3ccccc3n2)cc1 4.65 µM
c1cn2c(Nc3ccc4c(c3)OCCO4)c(-c3ccc(N4CCOCC4)cc3)nc2cn1 6.56 µM
COc1ccc(OC)c(/C=N/N(C)c2ccccc2)c1 6.56 µM
O=C(NC1CCCCC1)c1cc(-c2ccc(O)cc2)on1 2.93 µM
O=C(CC12CCC(CC1)C2)NCc1ccc2c(c1)OCO2 16.5 µM
Cc1cc(N/N=C/c2ccccc2Br)nc2ccccc12 13.1 µM
COc1cc2ccccc2cc1C(=O)Nc1ccc(N2CCN(C)CC2)cc1 7.36 µM
CNC(=O)c1ccc(NC(=O)/C=C/c2cccc(F)c2)cc1 10.4 µM
Cc1cccc(-n2ncc3c(NC4CCCCC4)ncnc32)c1 0.414 µM
Cc1nn(-c2ccccc2)c(Cl)c1/C=N/NC(N)=O 16.5 µM
O=c1c2c3c(sc2nc(NCCO)n1Cc1ccco1)CCCCC3 16.5 µM
COc1ccccc1C(=O)Nc1nnc(SCC(=O)NC2CCCC2)s1 0.414 µM
CC(=O)Nc1ccc(N=Nc2ccccc2)cc1 1.65 µM
COc1ccc(NC(=O)CSCc2ccccc2C)cc1 7.36 µM
Cc1ccc(CSc2ccc(-c3ccco3)nn2)cc1 6.56 µM
CC(C)(C)n1cnc2cc(NCc3ccc(Br)cc3)ccc21 4.14 µM
CCc1cc2c(SCC(=O)c3ccccc3)ncnc2s1 8.26 µM
O=C(CSc1ncnc2ccccc12)c1ccc2c(c1)OCCO2 2.07 µM
Nc1c(C(=O)N/N=C/c2cccnc2)cnn1-c1ccccc1 16.5 µM
O=C(CSCc1ccccc1)N=Nc1c(O)[nH]c2ccccc12 16.5 µM
COCCn1c(C(F)(F)F)ccc(NC(=O)c2ccccc2)c1=O 1.85 µM
Cn1cc([N+](=O)[O-])c(C(=O)Nc2ccc3nc(-c4ccccc4)[nH]c3c2)n1 14.7 µM
CN(C)c1ccc(/C=C2\CCCCC2=O)cc1 2.07 µM
Cn1c(=O)n(CCOc2ccccc2Cl)c2ccccc21 7.36 µM
Nc1ccc2oc3ccc(N)cc3c(=O)c2c1 3.69 µM
CN(C)c1ccc(/C=C(/C#N)C(=O)NCc2ccccc2)o1 14.7 µM
Cc1ccc2c(CN3CCC(C)CC3)cc(=O)oc2c1 5.21 µM
O=C(Nc1nnc(-c2ccccc2F)s1)C1CCCO1 (centres undefined) 1.85 µM
CCN(CC)c1ccc(/C=C(/C#N)C(=O)NCc2ccccc2)o1 10.4 µM
Cc1cc(C(=O)Nc2cnc3ccccc3c2)ccc1[N+](=O)[O-] 0.736 µM
CC12COC3(C(=O)Nc4ccc5ccccc5c4)CC1CCC32C (centres undefined) 7.36 µM
COc1ccc(CNC(=O)CSCc2ccccc2Cl)cc1 13.1 µM
CCn1c(C)nc2cc(C(=O)NNC(=S)Nc3ccccc3)ccc21 0.927 µM
O=C(COc1ccc(Cl)cc1Cl)NCc1ccco1 16.5 µM
Cc1ccccc1C(=O)OCc1cc(=O)n2nc(C(C)C)sc2n1 2.33 µM
CC(C)C(=O)NC(=S)Nc1sc2c(c1C(N)=O)CCCC2 6.56 µM
COc1ccc(-c2nnc(SCC(=O)Nc3cccc(F)c3)s2)cc1 13.1 µM
COc1ccc(Nc2nc(N)nc(CSc3nnc(C)s3)n2)cc1 18.5 µM
COC(=O)c1ccc(COc2ccc(C(C)(C)C)cc2)o1 10.4 µM
Cc1cc(O)c(C2=Nc3ccccc3SC(c3ccc(Cl)cc3)C2)c(=O)o1 (centres undefined) 1.65 µM
Cc1ccc2c3c([nH]c2c1C)-c1nonc1CC3 7.36 µM
Cc1cc(N2CCOCC2)ccc1/C=C1/SC(=O)NC1=O 4.65 µM
COc1ccc(-n2c(C)cc(/C=C3\SC(=O)NC3=O)c2C)cc1 5.85 µM
O=C1NC(=S)N/C1=C\c1ccc(N2CCOCC2)cc1 13.1 µM
Cc1ccc(-n2c(C)cc(/C=C3\SC(=O)NC3=O)c2C)cc1 1.47 µM
Cc1ccc(/C=N/NC(=O)CSc2nc3ccccc3o2)cc1 11.7 µM
CCOc1cccc2cc(-c3csc(NC(=O)CCC(=O)NCCCN4CCC(C)CC4)n3)c(=O)oc12 1.17 µM
CN(C)c1oc(/C=C/c2ccccc2)nc1C#N 5.85 µM
COc1ccc(Nc2oc(/C=C/c3ccccc3OC)nc2C#N)cc1 13.1 µM
CCOc1ccc(/C=C/c2nc(C#N)c(N(C)C)o2)cc1 0.329 µM
COc1ccccc1/C=C/c1nc(C#N)c(N(C)C)o1 927 nM and 1.65 µM
CCN1C(=O)/C(=C/C=C2/SCCN2C)SC1=S 0.185 µM
CN1C(=O)/C(=C/C=C2\SCCN2C)SC1=S 0.464 µM
CCCCN1C(=O)/C(=C/C=C2\SCCN2C)SC1=S 5.21 µM
